# Screening results as filed in PubChem BioAssay.
# TRPV1 PAM: enhances activation of the human vanilloid receptor TRPV1; Q8NER1; 320,000 compounds, 0.02% hits; potentiation, % at 8.33 µM; TRPV1-expressing cells, Fluo-8 calcium influx, capsaicin EC20 potentiation; in the data active = potentiation above about 80%; inconclusive = between about 30% and that limit; also: 0% is about no effect
# Target sequence (Q8NER1 whole entry, looked up): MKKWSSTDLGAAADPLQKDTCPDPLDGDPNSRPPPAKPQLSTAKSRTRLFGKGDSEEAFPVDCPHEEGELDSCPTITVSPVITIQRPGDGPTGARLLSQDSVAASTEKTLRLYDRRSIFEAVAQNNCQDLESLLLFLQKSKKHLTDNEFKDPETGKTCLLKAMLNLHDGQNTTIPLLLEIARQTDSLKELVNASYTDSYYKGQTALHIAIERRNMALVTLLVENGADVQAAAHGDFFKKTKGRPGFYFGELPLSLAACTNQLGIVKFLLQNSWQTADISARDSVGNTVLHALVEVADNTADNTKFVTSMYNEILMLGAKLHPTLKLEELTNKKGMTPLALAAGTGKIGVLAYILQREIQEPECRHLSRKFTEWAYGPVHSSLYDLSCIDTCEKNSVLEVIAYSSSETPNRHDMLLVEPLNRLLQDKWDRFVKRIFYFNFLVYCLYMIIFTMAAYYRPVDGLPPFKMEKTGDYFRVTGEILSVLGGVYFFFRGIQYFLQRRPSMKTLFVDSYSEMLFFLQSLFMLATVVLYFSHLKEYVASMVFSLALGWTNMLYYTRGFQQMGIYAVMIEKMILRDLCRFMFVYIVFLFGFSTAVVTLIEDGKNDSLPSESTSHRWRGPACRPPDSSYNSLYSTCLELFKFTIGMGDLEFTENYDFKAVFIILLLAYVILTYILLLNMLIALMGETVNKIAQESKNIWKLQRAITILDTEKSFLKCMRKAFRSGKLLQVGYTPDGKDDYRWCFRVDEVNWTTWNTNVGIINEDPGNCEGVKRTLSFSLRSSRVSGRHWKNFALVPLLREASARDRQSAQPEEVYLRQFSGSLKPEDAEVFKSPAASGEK
#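 TRPV1-expressing cells were cultured overnight at 35.5C and loaded with Fluo-8 calcium dye for 40 to 90 min at room temperature. After a 10 s baseline, compound was added and calcium influx was read kinetically for 3 min (ex 480/em 520 nm).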
# TRPV1 agonist: activates the human vanilloid receptor TRPV1; Q8NER1; TRPV1-expressing cells, Fluo-8 calcium influx, agonist mode; activation, % at 8.33 µM; 320,000 compounds, 0.19% hits; in the data active = activation above about 80%; inconclusive = between about 30% and that limit; also: 0% is about no effect
#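 TRPV1-expressing cells were cultured overnight at 35.5C and loaded with Fluo-8 calcium dye for 40 to 90 min at room temperature. After a 10 s baseline, compound was added and calcium influx was read kinetically for 3 min (ex 480/em 520 nm).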
# KCNH2 WT inh: KCNH2 (human, wildtype) channel inhibition; Q12809; U2OS, BacMam KCNH2, thallium flux FluxOr; stronger effect = lower value; activity change, % at 1.84 µM; 340,000 compounds, 0.37% hits;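 active = maximum activity change below -70%; inconclusive = maximum activity change between -70% and -50%; inactive = maximum activity change above -50%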; also: % is scaled to controls: 0 for no effect and ±100 for the full control effect
#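 U2OS cells were transduced with wild-type KCNH2 virus (2.03 x 10^8 / mL) for 4 h at room temperature, then cultured overnight at 37 C. Thallium flux was read with FluxOr dye. Rate constants were normalized to DMSO controls.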
# KCNH2 3.1 inh: KCNH2 3.1 (human) potassium channel inhibition; U2OS KCNH2 3.1, thallium flux FluxOr; stronger effect = lower value; activity change, % (tested at about 1.8 µM); AID 720553; 340,000 compounds, 0.95% hits;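 active = maximum activity change below -70%; inconclusive = maximum activity change from -70% to -50%; inactive = maximum activity change above -50%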;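 also: thallium influx rate constant from kinetic fluorescence after stimulation buffer; % is scaled to controls: 0 for no effect and ±100 for the full control effect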
#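 U2OS cells transduced with KCNH2 3.1 mutant virus (1.77 x 10^8 /mL, 4 h), plated overnight at 37 C, loaded 45 min with FluxOr dye plus Red40 quencher. Thallium flux rate constant from kinetic reads after stimulation buffer, normalised to controls.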
# Numbers without * were called inactive; ? = inconclusive; . = no result given; ! = repeats disagree. Most compounds without a hit are left out; they make up all but 1.2% or so of the library.
SMILES,TRPV1 PAM,TRPV1 agonist,KCNH2 WT inh,KCNH2 3.1 inh
O=C(CN1CCC(n2nnc3cc(C(F)(F)F)ccc32)CC1)Nc1ccc2c(c1)OCCO2,5,5,-1,0
OCCOCCNc1ncnc2nc[nH]c12,-7,-1,-4,-207*
CCC(=O)N(CCC(Cc1ccccc1)c1ccco1)Cc1ccco1 (stereo unspecified),-6,25,3,21
CC(C)C[C@@H](CN1CCCC1CN1C(=S)NC[C@@H]1Cc1ccc(O)cc1)N1C[C@H](Cc2ccc(O)cc2)N(CCc2ccccc2)C1=S (stereo partly specified),.,.,-121*,-79*
CCOC(=O)/C(C#N)=C\c1cc(C)n(-c2ccccc2)c1C,-17,?,-7,-1
COc1ccc(Cl)cc1-c1nc(SCC(=O)N(C)CCC#N)n[nH]1,2,1,-1,7
CC1CCN(C2=NC(=O)/C(=C/c3cccc(O)c3)S2)CC1,-26,?,-19,14
CCCCNc1c(-c2ccc(Sc3ccc(OC)cc3)cc2)nc2cc(C)ccn12,.,.,?,-84*
COc1ccccc1N1CCN(Cc2nc(N)nc(Nc3ccccc3)n2)CC1,-9,12,46,?
O=C(O/N=C\c1ccc(N2CCCCC2)c([N+](=O)[O-])c1)c1cccc(C(F)(F)F)c1,-5,7,-10,-48
COc1ccc(Cn2c(CCC(=O)O)nc3cccnc32)cc1,1,1,-4,-72*
COc1ccc(NC(=O)c2sc3nc(C)nc(N4CCN(c5ccccn5)CC4)c3c2C)cc1Cl,0,4,-78*,-114*
c1cncc(-c2nnc(C3CCCCC3)o2)c1,5,-1,-2,-80*
COc1ccc(Cn2nnnc2C(c2cccs2)N2CCN(c3ccccc3)CC2)cc1 (stereo unspecified),-7,-1,2,1
CCc1nc(Nc2ccccc2)c2oc3ccccc3c2n1,-7,84*,-11,-31
O=C(NCCN1CCCCC1)c1ccc(Oc2cc(Cl)cc(Cl)c2)o1,-8,6,38,-41
Cc1cccc(NC(=S)NC(=O)Cc2ccccc2)c1C,8,?,6,-16
COc1ccc(C(=O)Nc2ccc(C(=O)O)cc2NC(=O)c2ccc(OC)cc2)cc1,7,-2,-12,-9
COc1ccc(S(=O)(=O)N2CCCCC2)cc1C(=O)N1CCCC1,-2,0,-70*,-11
Cc1occc1C(=O)N(C)CC1CCCN(CCc2ccccc2F)C1 (stereo unspecified),14,-5,18,-7
OCCCn1c(C(CO)Nc2nc(-c3ccc(Cl)cc3)cs2)nc2ccccc21 (stereo unspecified),.,.,4,-7
Oc1ccc(Nc2nc(-c3ccccc3O)nc3ccccc23)cc1,-2,27,13,-118*
CC1CCC(N2CCN(C(=O)c3ccccc3F)CC2)CC1 (stereo unspecified),-5,13,-12,11
Cc1ccc(CN2CCN(CCCn3cnc4c(OCc5ccccc5)ncnc43)CC2)cc1,.,.,-127*,-97*
COc1ccc(C(=O)N2CCCN(C)CC2)cc1S(=O)(=O)N(C)Cc1ccccc1,-3,1,15,6
SMILES,TRPV1 PAM,TRPV1 agonist,KCNH2 WT inh,KCNH2 3.1 inh
CC[C@@H]1CC=C[C@H]2[C@H]1C(=O)N(Cc1ccccc1)[C@H]2c1ccc(C(F)(F)F)cc1,-19,?,-4,-77*
Cc1ccc(N(CC2=NCCN2)c2cccc(O)c2)cc1,-4,-3,-31,-80*!
O=C(CN1CCCc2ccccc21)NC(=O)NCc1ccccc1,-9,2,1,-2
Cc1ccc(N2CCN(C(=O)N3CCCC3)CC2)cc1C,-22,94*,-5,-1
O=C(c1ccoc1)N1CCCC(N2CCN(c3cccc(Cl)c3)CC2)C1 (stereo unspecified),-8,1,17,-9
COc1ccc(S(=O)(=O)NCC(=O)N(CC(=O)NCC2CCCO2)c2c(C)cccc2C)cc1 (stereo unspecified),0,-1,2,-74*
COC(=O)c1c(C)c[nH]c1C,1,1,2,-2
COCCSc1nnc(NC(=O)CCS(=O)(=O)c2ccccc2)s1,1,3,0,12
COc1cc(NC(=S)NNC(=O)C(C)(C)O)cc(OC)c1,6,-1,6,6
Fc1cccc(NC(=S)NCc2ccccn2)c1,-29,26,8,15
O=C(Nc1ccc(Br)cc1)c1ccc(F)c(S(=O)(=O)NCc2cccs2)c1,-5,4,4,-30
Cc1ncc(CO)n1Cc1ccc(Cl)cc1,.,.,21,-15
Cc1c(C(=O)N2CCN(CC(=O)Nc3ccccc3Cl)CC2)oc2ccc(Br)cc12,-28,12,-29,-73*
CC1CC(C)CN(C(=O)COC(=O)c2ccc(S(=O)(=O)N(C)c3ccccc3)cc2)C1 (stereo unspecified),.,.,40,-42
O=C(Cc1ccc(F)cc1)NC1CCCCCC1,-14,?,3,-87*
CN(CCc1ccccc1)C(=O)c1ccc(NC(=O)Cc2ccc(NC(=O)C3CCN(C(=O)C4CC4)CC3)cc2)cc1,.,.,3,-73*
O=C(Nc1nc2c(F)cc(F)cc2s1)c1ccccn1,7,2,-3,18
O=C(COC(=O)CNC(=O)c1ccccc1)NC12CC3CC(CC(C3)C1)C2,.,.,-81*,-5
Cc1cc(Sc2nnc(N)s2)c2ccccc2n1,24,-11,4,-78*
COCc1c(C(=O)OCC(=O)N2CCCC2=O)oc2ccccc12,6,0,3,-5
Cc1ccc(C)c(N2CCN(C(=S)Nc3ccc4nc(N5CCOCC5)cc(C)c4c3)CC2)c1,-46,-1,-77*,-85*
COc1ccc(/C=N/NC(=O)c2nc(-c3ccccc3)cc(-c3ccccc3)n2)cc1OC,7,1,-4,-72*
O=C(Nc1ccccc1)N1CCc2c([nH]c3ccccc23)C1C(F)(F)F (stereo unspecified),-7,23,-2,-15
O=C(O)CCCC(=O)NNC(=O)c1cccc(Br)c1,1,2,6,-98*
O=C(CN1CCN(CC(=O)Nc2ccccc2Cl)CC1)Nc1ccc(F)c(F)c1,-6,15,?,-111*
SMILES,TRPV1 PAM,TRPV1 agonist,KCNH2 WT inh,KCNH2 3.1 inh
O=C(CN1CCN(C(=O)CNC(=O)c2ccc(-c3ccccc3)cc2)CC1)Nc1ccccc1Cl,.,.,15,-84*
O=C(NCc1ccc(F)cc1)Nc1cccc(Cl)c1,-12,26,-9,0
COc1ccccc1C(C)N(C)Cc1nc(COc2ccccc2)no1 (stereo unspecified),-6,7,1,17
COc1ccc(CNCC(O)(c2ccc(F)cc2)c2ccc(F)cc2)cc1,?,3,8,-105*
Cc1ccccc1CN1C(=O)/C(=C\c2ccc(C(=O)NCCN3CCOCC3)cc2)Sc2ccccc21,5,1,0,1
COc1ccccc1C1(O)CCN(CC(=O)Nc2nc(-c3ccccc3)cs2)CC1,7,1,7,-86*
Cc1cccc(CCNS(=O)(=O)c2ccc(S(=O)(=O)N3CCCCC3)cc2)c1,-1,14,3,-12
Cc1ccc(-c2c(C(=O)NCCc3ccccc3)oc(=O)c3ccccc23)cc1,-9,13,.,.
